Values without a mark were called inactive. Records with an inconclusive call do not appear. Where a call stands in place of a potency, no number is given. Calls of active or inactive are those of the source. Unless noted, calls come from the whole dose curve; as a rule, active = well fitted curve in the direction sought with a large enough effect in the repeat runs; inconclusive = weak or mixed curves; inactive = no such curve, though single readings can be large; an effect the other way counts as inactive or inconclusive.
Assays:
[1] = Human pregnane X receptor (PXR) small molecule agonists, qHTS cell viability counter screen (AID 1346977); note: nearly all actives have a fitted effect of over 50% in size; note: potency is the fitted concentration of half-maximal effect
Method in brief: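 Same-well viability read: CellTiter-Fluor added after 23 hr compound exposure, fluorescence measured 1 hr later. Cells were PXR-Luc HepG2 seeded at 2,000/well in 5% charcoal-stripped FBS medium, rested 5 hr before dosing at 37 C.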

[2] = Caspase-3/7 induction in HepG2 cells by small molecules, qHTS assay (AID 1346978); note: nearly all actives have a fitted effect of over 15% in size; note: potency is the fitted concentration of half-maximal effect
Method in brief: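 Wild-type HepG2 cells, 2,000/well, settled 5 hr at 37 C and 5% CO2, then compound-treated for 17 hr; caspase-3/7 activity read by luminescent Caspase-Glo 3/7 after 30 min at room temperature.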

[3] = Caspase-3/7 induction in CHO-K1 cells by small molecules, qHTS cell viability counter screen (AID 1346979); note: nearly all actives have a fitted effect of over 35% in size; note: potency is the fitted concentration of half-maximal effect
Method in brief: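 Cytotoxicity counter screen: CellTiter-Fluor added to compound-treated wild-type CHO-K1 cells at 16 h (37C, 5% CO2), fluorescence measured 1 h later; same wells as caspase-3/7 measurement.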

[4] = Caspase-3/7 induction in CHO-K1 cells by small molecules, qHTS assay (AID 1346980); note: nearly all actives have a fitted effect of over 15% in size; note: potency is the fitted concentration of half-maximal effect
Method in brief: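 Wild-type CHO-K1 cells exposed to compounds for 17hr at 37 C, 5% CO2. Caspase-3/7 activity then measured by Caspase-Glo 3/7 luminescence after 30min at room temperature.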

[5] = Caspase-3/7 induction in HepG2 cells by small molecules, qHTS cell viability counter screen (AID 1346981); note: nearly all actives have a fitted effect of over 30% in size; note: potency is the fitted concentration of half-maximal effect
Method in brief: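 Viability determined by CellTiter-Fluor fluorescence in HepG2 wells also used for the luminescent Caspase-Glo 3/7 read. Compounds were present for 16 hr at 37 C, 5% CO2 before reagent addition.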

[6] = target: Acetylcholinesterase (Homo sapiens) (UniProt P22303); experiment: Acetylcholinesterase (AChE) small molecule antagonists: colormetric cell-based qHTS assay (AID 1347395; calls by dose curve; note: nearly all actives have a fitted effect of over 30% in size)
Sequence of Acetylcholinesterase (Homo sapiens) (P22303 whole entry, looked up): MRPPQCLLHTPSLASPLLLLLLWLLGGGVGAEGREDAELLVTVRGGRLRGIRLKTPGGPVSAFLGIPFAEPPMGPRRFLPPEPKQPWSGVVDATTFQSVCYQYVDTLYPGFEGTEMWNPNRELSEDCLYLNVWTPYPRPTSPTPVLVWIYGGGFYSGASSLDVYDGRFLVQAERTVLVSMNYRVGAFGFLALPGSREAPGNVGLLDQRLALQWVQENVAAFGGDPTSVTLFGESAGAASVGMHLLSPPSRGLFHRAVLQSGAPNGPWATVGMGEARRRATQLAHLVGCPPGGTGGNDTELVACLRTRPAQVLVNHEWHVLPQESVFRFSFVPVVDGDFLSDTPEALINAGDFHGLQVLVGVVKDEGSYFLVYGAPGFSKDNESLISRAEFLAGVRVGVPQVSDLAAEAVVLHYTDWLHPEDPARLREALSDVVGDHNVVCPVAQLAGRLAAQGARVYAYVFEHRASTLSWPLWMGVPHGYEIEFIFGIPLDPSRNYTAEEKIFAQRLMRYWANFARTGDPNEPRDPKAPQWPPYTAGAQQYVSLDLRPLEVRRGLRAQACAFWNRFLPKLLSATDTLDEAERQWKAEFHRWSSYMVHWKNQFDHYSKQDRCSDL
Method in brief: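 Colorimetric readout: DTNB quantifies thiocholine from acetylthiocholine hydrolysed by endogenous AChE of SH-SY5Y cells (2,000/well, plated overnight). Compound pretreatment 30 min, substrate incubation 90 min, both 37 C.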

[7] = target: Acetylcholinesterase (Homo sapiens) (UniProt P22303); experiment: Acetylcholinesterase (AChE) small molecule antagonists: enzyme-based qHTS assay (AID 1347397; calls by dose curve; note: nearly all actives have a fitted effect of over 55% in size); conditions: Potency: AChE enzyme activity inhibition
Method in brief: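 Enzyme inhibition was scored from DTNB-detected thiocholine formed by recombinant human AChE acting on acetylthiocholine. The 30 min compound preincubation and 10 min substrate reaction were both run at room temperature, with DMSO as vehicle control.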

[8] = target: Acetylcholinesterase (Homo sapiens) (UniProt P22303); experiment: Acetylcholinesterase (AChE) small molecule antagonists: fluorescence cell-based qHTS assay (AID 1347398; calls by dose curve; note: nearly all actives have a fitted effect of over 50% in size); conditions: Potency: AChE activity
Method in brief: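 Endogenous acetylcholinesterase of SH-SY5Y neuroblastoma cells is measured in situ. After overnight attachment and 30 min compound exposure, cells receive acetylthiocholine and Thiolite Green; fluorescence is read after 40 min at room temperature.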

[9] = target: Acetylcholinesterase (Homo sapiens) (UniProt P22303); experiment: Acetylcholinesterase (AChE) small molecule antagonists: enzyme-based qHTS assay with human liver microsomes (AID 1347399; calls by dose curve; note: nearly all actives have a fitted effect of over 60% in size); conditions: Potency: qHTS inhibition
Method in brief: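 Recombinant human AChE (50 mU/mL in the enzyme mix) and human liver microsomes (0.25 mg/mL final) were preincubated with compound and NADPH (0.25 mg/mL final) for 30 min at 37 C. Acetylthiocholine/DTNB was then added; thiocholine was read colorimetrically after 10 min at room temperature.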

[10] = target: Cytochrome P450 2D6 (Homo sapiens) (UniProt P10635); experiment: Cytochrome P450 Family 2 Subfamily D Member 6 (CYP2D6) small molecule antagonists: luciferase reporter qHTS assay (AID 1671196); note: nearly all actives have a fitted effect of over 50% in size; note: potency is the fitted concentration of half-maximal effect
Sequence of Cytochrome P450 2D6 (Homo sapiens) (P10635 whole entry, looked up): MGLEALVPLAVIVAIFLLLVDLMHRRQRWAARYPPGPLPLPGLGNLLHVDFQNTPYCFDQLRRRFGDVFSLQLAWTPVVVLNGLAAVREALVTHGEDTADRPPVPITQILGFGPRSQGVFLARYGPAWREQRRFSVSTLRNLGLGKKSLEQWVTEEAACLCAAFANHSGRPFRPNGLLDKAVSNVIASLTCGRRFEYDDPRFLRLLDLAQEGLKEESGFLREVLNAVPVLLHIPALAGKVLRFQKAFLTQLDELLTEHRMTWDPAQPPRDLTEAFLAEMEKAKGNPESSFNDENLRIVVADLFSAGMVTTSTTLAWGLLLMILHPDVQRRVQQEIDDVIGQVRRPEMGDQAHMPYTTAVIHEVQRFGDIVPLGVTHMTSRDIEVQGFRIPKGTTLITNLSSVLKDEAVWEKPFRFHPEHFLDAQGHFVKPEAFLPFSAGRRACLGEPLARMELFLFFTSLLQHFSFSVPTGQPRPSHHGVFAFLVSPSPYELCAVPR
Method in brief: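 Each well received CYP2D6 with its proluciferin substrate and chemical, sat 10 min, then got NADPH regeneration solution for 1 h at room temperature. Luminescence in RLU served as the activity measure.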

[11] = target: Cytochrome P450 2C19 (Homo sapiens) (UniProt P33261); experiment: Cytochrome P450 Family 2 Subfamily C Member 19 (CYP2C19) small molecule antagonists: luciferase reporter qHTS assay (AID 1671197); note: nearly all actives have a fitted effect of over 65% in size; note: potency is the fitted concentration of half-maximal effect
Sequence of Cytochrome P450 2C19 (Homo sapiens) (P33261 whole entry, looked up): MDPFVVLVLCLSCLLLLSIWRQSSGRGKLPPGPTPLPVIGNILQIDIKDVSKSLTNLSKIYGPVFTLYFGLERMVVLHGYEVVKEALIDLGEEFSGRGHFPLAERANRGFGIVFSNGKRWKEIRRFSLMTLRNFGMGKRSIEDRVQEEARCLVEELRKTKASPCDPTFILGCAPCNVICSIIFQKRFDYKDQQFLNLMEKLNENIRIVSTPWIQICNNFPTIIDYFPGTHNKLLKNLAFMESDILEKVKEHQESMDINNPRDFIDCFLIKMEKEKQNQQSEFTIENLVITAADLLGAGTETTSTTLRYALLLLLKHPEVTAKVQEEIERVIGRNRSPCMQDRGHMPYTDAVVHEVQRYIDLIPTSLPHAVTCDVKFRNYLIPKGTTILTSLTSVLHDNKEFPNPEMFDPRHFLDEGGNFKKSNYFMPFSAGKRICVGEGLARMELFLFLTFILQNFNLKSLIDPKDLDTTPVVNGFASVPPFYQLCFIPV
Method in brief: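 Light output is proportional to CYP2C19 activity: proluciferin substrate is converted to luciferin, then detected by a luciferin detection reagent that also stops the 1 h, 37C NADPH-driven reaction. Ketoconazole serves as positive control.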

[12] = target: Cytochrome P450 2C9 (Homo sapiens) (UniProt P11712); experiment: Cytochrome P450 Family 2 Subfamily C Member 9 (CYP2C9) small molecule antagonists: luciferase reporter qHTS assay (AID 1671198); note: nearly all actives have a fitted effect of over 50% in size; note: potency is the fitted concentration of half-maximal effect
Sequence of Cytochrome P450 2C9 (Homo sapiens) (P11712 whole entry, looked up): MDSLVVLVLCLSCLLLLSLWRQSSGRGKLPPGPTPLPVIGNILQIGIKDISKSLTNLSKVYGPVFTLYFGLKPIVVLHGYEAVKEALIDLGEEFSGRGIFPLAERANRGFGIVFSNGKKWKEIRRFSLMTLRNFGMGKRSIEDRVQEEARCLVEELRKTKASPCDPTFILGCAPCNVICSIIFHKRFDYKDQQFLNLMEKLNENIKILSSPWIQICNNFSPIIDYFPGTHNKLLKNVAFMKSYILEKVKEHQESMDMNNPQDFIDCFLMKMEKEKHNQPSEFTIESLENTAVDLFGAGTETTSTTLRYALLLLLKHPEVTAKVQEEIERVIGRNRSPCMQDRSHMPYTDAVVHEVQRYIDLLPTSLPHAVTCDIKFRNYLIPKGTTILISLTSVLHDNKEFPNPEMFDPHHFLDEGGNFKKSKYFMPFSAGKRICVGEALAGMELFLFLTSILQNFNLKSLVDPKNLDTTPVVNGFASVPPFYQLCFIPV
Method in brief: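 P450-Glo proluciferin substrate with CYP2C9 enzyme; 10 min RT preincubation, then NADPH regeneration 1 h at 37C; luciferin detection reagent 20 min RT, luminescence in relative luminescence units.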

[13] = target: Voltage-gated inwardly rectifying potassium channel KCNH2 (Homo sapiens) (UniProt Q12809); experiment: Human Ether-a-go-go-Related Gene (hERG) channel small molecule antagonists: fluorescence cell-based qHTS assay (AID 1671200)
Sequence of Voltage-gated inwardly rectifying potassium channel KCNH2 (Homo sapiens) (Q12809 whole entry, looked up): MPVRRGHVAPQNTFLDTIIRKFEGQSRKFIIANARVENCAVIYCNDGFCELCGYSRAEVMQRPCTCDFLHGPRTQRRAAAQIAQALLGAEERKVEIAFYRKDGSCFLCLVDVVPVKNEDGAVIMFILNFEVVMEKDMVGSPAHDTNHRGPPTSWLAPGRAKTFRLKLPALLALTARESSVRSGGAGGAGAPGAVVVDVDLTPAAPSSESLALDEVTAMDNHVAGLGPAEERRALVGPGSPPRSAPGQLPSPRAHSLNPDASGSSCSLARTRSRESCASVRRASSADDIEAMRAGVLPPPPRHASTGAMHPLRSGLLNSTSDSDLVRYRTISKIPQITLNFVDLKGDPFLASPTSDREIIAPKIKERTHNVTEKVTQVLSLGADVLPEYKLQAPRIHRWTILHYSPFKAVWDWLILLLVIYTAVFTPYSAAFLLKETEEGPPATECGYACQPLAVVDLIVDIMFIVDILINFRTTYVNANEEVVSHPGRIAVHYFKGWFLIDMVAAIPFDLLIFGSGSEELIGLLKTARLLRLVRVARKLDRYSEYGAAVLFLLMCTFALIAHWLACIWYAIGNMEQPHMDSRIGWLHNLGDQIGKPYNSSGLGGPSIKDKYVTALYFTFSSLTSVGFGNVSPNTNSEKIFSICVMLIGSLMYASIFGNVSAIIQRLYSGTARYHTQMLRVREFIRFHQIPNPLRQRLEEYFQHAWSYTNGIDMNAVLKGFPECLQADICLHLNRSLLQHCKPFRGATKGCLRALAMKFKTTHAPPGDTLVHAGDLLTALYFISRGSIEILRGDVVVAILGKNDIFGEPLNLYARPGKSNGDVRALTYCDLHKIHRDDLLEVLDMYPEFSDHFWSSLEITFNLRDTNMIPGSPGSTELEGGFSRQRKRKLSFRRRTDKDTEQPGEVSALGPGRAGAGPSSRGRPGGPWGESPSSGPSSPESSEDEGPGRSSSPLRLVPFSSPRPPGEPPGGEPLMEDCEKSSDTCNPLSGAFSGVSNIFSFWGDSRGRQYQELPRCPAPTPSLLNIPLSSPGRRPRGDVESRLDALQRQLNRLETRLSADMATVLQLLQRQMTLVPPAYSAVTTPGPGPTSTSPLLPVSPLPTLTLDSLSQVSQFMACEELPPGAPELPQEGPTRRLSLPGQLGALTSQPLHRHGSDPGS
Method in brief: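 Thallium flux as potassium surrogate: FluxOR II dye loaded 1 h at room temperature into hERG-expressing U2OS cells, then stimulus buffer added after 10 min. Kinetic 480 nm excitation/540 nm emission read, 2 min.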

[14] = target: Cytochrome P450 3A4 (Homo sapiens) (UniProt P08684); experiment: Cytochrome P450 Family 3 Subfamily A Member 4 (CYP3A4) small molecule antagonists: luciferase reporter qHTS assay (AID 1671201); note: nearly all actives have a fitted effect of over 50% in size; note: potency is the fitted concentration of half-maximal effect
Sequence of Cytochrome P450 3A4 (Homo sapiens) (P08684 whole entry, looked up): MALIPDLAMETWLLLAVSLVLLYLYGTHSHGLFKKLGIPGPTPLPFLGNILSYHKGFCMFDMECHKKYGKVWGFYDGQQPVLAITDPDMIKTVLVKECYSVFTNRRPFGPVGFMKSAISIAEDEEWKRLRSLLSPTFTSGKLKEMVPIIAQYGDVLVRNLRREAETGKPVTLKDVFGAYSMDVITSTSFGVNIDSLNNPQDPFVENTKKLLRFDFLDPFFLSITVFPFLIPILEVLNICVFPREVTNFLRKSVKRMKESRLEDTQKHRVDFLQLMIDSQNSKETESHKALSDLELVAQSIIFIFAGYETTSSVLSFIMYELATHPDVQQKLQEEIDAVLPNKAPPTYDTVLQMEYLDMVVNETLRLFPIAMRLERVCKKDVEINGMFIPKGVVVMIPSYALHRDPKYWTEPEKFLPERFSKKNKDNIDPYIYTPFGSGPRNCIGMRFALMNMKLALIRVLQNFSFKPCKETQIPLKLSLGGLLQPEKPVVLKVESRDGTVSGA
Method in brief: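 Recombinant human CYP3A4 converts a proluciferin substrate to luciferin over 1 h at room temperature after NADPH regeneration solution is added (compound preincubated 10 min); detection reagent stops reaction, luminescence read 20 min later as relative units.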

[15] = target: Nuclear receptor subfamily 1 group I member 2 (Homo sapiens) (UniProt O75469); experiment: Human pregnane X receptor (PXR) small molecule agonists, qHTS assay (AID 1346982); note: nearly all actives have a fitted effect of over 35% in size; note: potency is the fitted concentration of half-maximal effect
Sequence of Nuclear receptor subfamily 1 group I member 2 (Homo sapiens) (O75469 whole entry, looked up): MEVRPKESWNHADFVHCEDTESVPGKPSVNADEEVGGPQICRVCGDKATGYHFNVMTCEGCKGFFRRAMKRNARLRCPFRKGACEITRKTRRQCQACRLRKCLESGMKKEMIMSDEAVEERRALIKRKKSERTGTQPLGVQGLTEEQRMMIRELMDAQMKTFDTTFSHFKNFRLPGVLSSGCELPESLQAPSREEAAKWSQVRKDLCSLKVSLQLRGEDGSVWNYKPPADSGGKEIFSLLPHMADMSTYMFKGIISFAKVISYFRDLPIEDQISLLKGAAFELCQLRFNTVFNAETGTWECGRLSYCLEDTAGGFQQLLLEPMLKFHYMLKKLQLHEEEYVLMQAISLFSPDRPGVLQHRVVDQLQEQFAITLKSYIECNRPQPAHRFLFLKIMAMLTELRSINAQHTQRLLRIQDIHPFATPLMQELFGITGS
Method in brief: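 Compound-induced hPXR transactivation of a CYP3A4 luciferase reporter was scored in HepG2 PXR-Luc cells over 24 hr at 37 C, 5% CO2, by luminescence.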

[16] = target: Cytochrome P450 1A2 (Homo sapiens) (UniProt P05177); experiment: Cytochrome P450 Family 1 Subfamily A Member 2 (CYP1A2) small molecule antagonists: luciferase reporter qHTS assay (AID 1671199); note: nearly all actives have a fitted effect of over 50% in size; note: potency is the fitted concentration of half-maximal effect
Sequence of Cytochrome P450 1A2 (Homo sapiens) (P05177 whole entry, looked up): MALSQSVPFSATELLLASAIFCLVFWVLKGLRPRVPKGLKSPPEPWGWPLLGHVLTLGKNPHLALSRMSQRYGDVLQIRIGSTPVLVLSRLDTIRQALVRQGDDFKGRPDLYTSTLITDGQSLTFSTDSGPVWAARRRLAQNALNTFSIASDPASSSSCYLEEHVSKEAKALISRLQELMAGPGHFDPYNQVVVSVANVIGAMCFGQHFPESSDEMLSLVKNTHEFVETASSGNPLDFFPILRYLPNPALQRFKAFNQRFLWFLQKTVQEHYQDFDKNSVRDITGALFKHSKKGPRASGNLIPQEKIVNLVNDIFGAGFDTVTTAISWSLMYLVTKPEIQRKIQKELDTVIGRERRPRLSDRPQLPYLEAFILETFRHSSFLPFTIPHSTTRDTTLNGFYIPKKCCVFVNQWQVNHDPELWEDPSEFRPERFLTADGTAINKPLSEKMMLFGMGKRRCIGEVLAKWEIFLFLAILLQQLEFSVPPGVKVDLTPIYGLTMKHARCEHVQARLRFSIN
Method in brief: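 Enzymatic CYP1A2 assay, human, luminescent: 10 min compound–enzyme–substrate preincubation, 1 h NADPH-dependent turnover, 20 min detection step, room temperature throughout. Reduced light indicates lower CYP1A2 activity.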

[17] = target: Nuclear receptor subfamily 1 group I member 2 (Rattus norvegicus) (UniProt Q9R1A7); experiment: Rat pregnane X receptor (rPXR) activation by small molecules, qHTS assay (AID 1346983); conditions: rPXR luciferase reporter cells, One-Glo luminescence, 24 h; max activation: active compounds read high; note: nearly all actives have a fitted effect of over 20% in size
Method in brief: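 Cell-based rPXR activation assay: rPXR cells, 2,000 per well, rested 5hr at 37 C, then exposed to compounds in DMSO for 24 hr at 37 C. Luciferase activity read by One-Glo luminescence after 30 min at room temperature.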

[18] = target: Nuclear receptor subfamily 1 group I member 2 (Homo sapiens) (UniProt O75469); experiment: CYP3A4 induction through human pregnane X receptor (PXR) by small molecules, qHTS assay (AID 1346984); note: nearly all actives have a fitted effect of over 40% in size
Method in brief: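 Readings come from a luciferase reporter: DPX-2 cells, which are HepG2 cotransfected with PXR and a CYP3A4-promoter construct, were exposed to test compounds for 24 h at 37C before One-Glo detection.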

[19] = target: Nuclear receptor subfamily 1 group I member 2 (Homo sapiens) (UniProt O75469); experiment: Human pregnane X receptor (PXR) activation by small molecules, qHTS assay (AID 1346985); note: nearly all actives have a fitted effect of over 40% in size
Method in brief: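 DPX-2 cells (HepG2 co-transfected with a PXR response element and a CYP3A4-promoter luciferase construct) were seeded at 2,000 per well, rested 5 hr at 37C, then exposed to DMSO-dissolved compounds for 24 hr. Activation was read as luciferase luminescence.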

| Structure (SMILES) | Potency [1] | Potency [2] | Potency [3] | Potency [4] | Potency [5] | Potency [6] | Potency [7] | Potency [8] | Potency [9] | Potency [10] | Potency [11] | Potency [12] | Potency [13] | Potency [14] | Potency [15] | Potency [16] | max activation [17] [%] | Potency [18] | Potency [19] |
| --- | --- | --- | --- | --- | --- | --- | --- | --- | --- | --- | --- | --- | --- | --- | --- | --- | --- | --- | --- |
| O=[N+]([O-])c1cccc(O)c1 | inactive | inactive | inactive | inactive | inactive | inactive | inactive | inactive | inactive | inactive | inactive | inactive | inactive | inactive | – | – | – | – | – |
| CCS(=O)(=O)CCSP(=O)(OC)OC | inactive | inactive | inactive | inactive | inactive | – | inactive | inactive | inactive | inactive | inactive | inactive | inactive | inactive | inactive | inactive | – | – | – |
| COc1cccc2c1cc([N+](=O)[O-])c1c(C(=O)O)cc3c(c12)OCO3 | 12.2 µM (active) | 9.69 µM (active) | 21.7 µM (active) | 9.69 µM (active) | 27.3 µM (active) | inactive | inactive | inactive | inactive | inactive | 79.6 µM (active) | 28.3 µM (active) | inactive | 22.4 µM (active) | – | 39.9 µM (active) | – | – | – |
| O=C1CN=C(c2ccccc2)c2cc([N+](=O)[O-])ccc2N1 | inactive | inactive | inactive | inactive | inactive | inactive | inactive | inactive | inactive | – | – | – | inactive | – | – | inactive | -2.6 | inactive | inactive |
| CCCCc1c(C)nc(NCC)[nH]c1=O | inactive | inactive | inactive | inactive | inactive | inactive | inactive | inactive | inactive | inactive | 79.6 µM (active) | inactive | inactive | inactive | – | 17.8 µM (active) | – | – | – |
| CN/C(=N\[N+](=O)[O-])NCC1CCOC1 (stereo unspecified) | inactive | inactive | inactive | inactive | inactive | – | – | – | – | – | – | – | inactive | – | – | – | – | – | – |
| CC(C=O)Cc1ccc2c(c1)OCO2 (stereo unspecified) | inactive | inactive | inactive | inactive | inactive | inactive | inactive | inactive | inactive | 63.3 µM (active) | 20 µM (active) | 15.9 µM (active) | inactive | 11.2 µM (active) | – | 6.33 µM (active) | – | – | – |
| ClC(Cl)C(Cl)Cl | inactive | inactive | inactive | – | inactive | inactive | inactive | inactive | inactive | inactive | inactive | inactive | inactive | – | 55 µM (active) | – | – | – | – |
| Nc1cc(Cl)ccc1O | inactive | inactive | 29.6 µM (active) | inactive | – | inactive | inactive | inactive | inactive | 34.4 µM (active) | 21.7 µM (active) | 30.7 µM (active) | inactive | 21.7 µM (active) | – | 30.7 µM (active) | – | – | – |

— PubChem BioAssay (Tox21)
